# Laboratory results reported in PubChem BioAssay (Tox21).
# Inconclusive results are not listed. Values without a mark were called inactive. The source made the active and inactive calls. Calls come from the whole dose curve; as a rule, active = well fitted curve in the direction sought with a large enough effect in the repeat runs; inconclusive = weak or mixed curves; inactive = no such curve, though single readings can be large; an effect the other way counts as inactive or inconclusive.
# Assay: A CellTox Green Cytotoxicity Assay to monitor cytotoxicity in HepG2 cells - 40 hour (AID 1224879); note: nearly all actives have a fitted effect of over 40% in size; note: potency is the fitted concentration of half-maximal effect
# Settings: CellTox Green fluorescence; series mostly up to 76.8 µM; cytotoxicity increase: at the top concentration
# In short: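 Fluorescent DNA-binding dye, 600 HepG2 cells/well, 5 h preincubation then compound in DMSO; same plates read at 0–40 h, 37 C.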
# % is set by controls: 0 for no effect and ±100 for the full control effect.
SMILES,cytotoxicity increase,Potency
Cc1cc(OI)c(C(C)C)cc1-c1cc(C(C)C)c(OI)cc1C,-5.81% [at 35.3 µM],–
C[N+](C)(C)CCOC(N)=O,-7.88% [at 35.3 µM],–
CC(C)(O)c1ccccc1CC[C@@H](SCC1(CC(=O)O)CC1)c1cccc(/C=C/c2ccc3ccc(Cl)cc3n2)c1,0.159% [at 35.3 µM],–
CCCCC(CC)CNCC(CC)CCCC (centres undefined),0.423%,–
COCCOC,0.596%,–
CC(=O)Nc1ccccc1C,-18.1%,–
C/C=C(\C)C(=O)OCCC(C)CCC=C(C)C (centres undefined),0.363%,–
CCCCCCCC/C=C\CCCCCCCC(=O)OC(CO)CO,-0.388%,–
CCn1nc(C)c2c1C(=O)NCC(c1ccc(O)cc1)=N2,0.96%,–
Cc1ccnc2ccccc12,20.3%,–
CCn1cc(C(=O)O)c(=O)c2cc(F)c(N3CCNCC3)nc21,1.35% [at 35.3 µM],–
Brc1cc(-c2ccc(Br)c(Br)c2Br)cc(Br)c1Br,-16.7% [at 35.3 µM],–
CCC1(C)CC(=O)NC1=O (centres undefined),-17.2% [at 35.3 µM],–
O=S(=O)(c1ccccc1)c1ccc(Cl)cc1,-3.28%,–
O=C(O)c1c(O)c(-c2ccccc2)nc2ccccc12,-17.5% [at 35.3 µM],–
CC(C)(C)C(=O)O,1.43%,–
CCOC(=O)OCC,1.54%,–
CN1Cc2cc(C(=O)N3CCC(C4CCNCC4)CC3)ccc2N[C@@H](CC(=O)O)C1=O,-13.6% [at 35.3 µM],–
OC(CCCN1CCCCC1)(c1ccccc1)c1ccccc1,-1.15% [at 35.3 µM],–
CCN(CC)CCNC(=O)c1ccc(NC(C)=O)cc1,-4.12% [at 35.3 µM],–

SMILES,cytotoxicity increase,Potency
CC(C)CCCCCOC(=O)CCCCC(=O)OCCCCCC(C)C,-2.4%,–
O=C(CS)OCCOC(=O)CS,0.866%,–
CCCCCCCCCOC(C)=O,-3.21%,–
O=C(O)Cc1ccc(-c2ccccc2)cc1,2.32% [at 35.3 µM],–
CC(=O)Nc1ccc(N)cc1,-5.53%,–
CO/N=C1\CN(c2nc3c(cc2F)c(=O)c(C(=O)O)cn3C2CC2)CC1CN (centres undefined),-6.98% [at 35.3 µM],–
c1cnc2c(n1)CCCC2,–,38.9 µM (active)
CCCCCC=CCC=CCCCCCCCC(=O)OCC,25.5% [at 35.3 µM],–
CC(C)=CC=O,0.704%,–
CC(C)c1nnc2ccc(-c3ocnc3-c3cc(F)ccc3F)cn12,-2.46%,–
Cc1cc2nc3ccc(=[N+](C)C)cc-3sc2cc1N,-14.7% [at 35.3 µM],–
O=C(/C=C/c1ccccc1)OCCCc1ccccc1,-11.5%,–
OCCSc1ccccc1,23.4%,–
C=CC(C)(O)CCCC(C)CCCC(C)CCCC(C)C (centres undefined),-6.02%,–
COC(=O)[C@@H]1CC2=CC(=O)CC[C@]2(C)[C@@]23O[C@@H]2C[C@@]2(C)[C@@H](CC[C@@]24CCC(=O)O4)[C@H]13,7.58% [at 35.3 µM],–
CCCCOC(=O)CCS,-11%,–
CCC(C)=O,1.11%,–
N#C[C@@H]1C[C@@H]2C[C@@H]2N1C(=O)[C@@H](N)C12CC3CC(CC(O)(C3)C1)C2,0.0057% [at 35.3 µM],–
CCN(Cc1cccc(S(=O)(=O)O)c1)c1ccc(C(=C2C=CC(=[N+](CC)Cc3cccc(S(=O)(=O)[O-])c3)C=C2)c2ccccc2)cc1,-3.05% [at 35.3 µM],–

# Assay: qHTS RealTime-Glo MT Cell Viability Assay in HEK293 cells - 0 hour (AID 1224880); note: top concentration of the series differs between compounds; nearly all actives have a fitted effect of over 45% in size
# Settings: RealTime-Glo luminescence; series mostly up to 76.8 µM; activity change, negative = cytotoxicity: at the top concentration
# In short: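 Measured as luminescence from the same continuously cultured HEK293 wells at successive time points (0, 8, 16, 24, 32, 40 h) after compound addition. Reagent present from seeding; dosing at 5 h; incubation 37 C.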
row,SMILES,"activity change, negative = cytotoxicity"
1,Cc1cc(OI)c(C(C)C)cc1-c1cc(C(C)C)c(OI)cc1C,-15.5% [at 35.3 µM]
2,C[N+](C)(C)CCOC(N)=O,-4.57% [at 35.3 µM]
3,CC(C)(O)c1ccccc1CC[C@@H](SCC1(CC(=O)O)CC1)c1cccc(/C=C/c2ccc3ccc(Cl)cc3n2)c1,1.14% [at 35.3 µM]
4,CCCCC(CC)CNCC(CC)CCCC (centres undefined),6.89%
5,COCCOC,-2.61%
6,CC(=O)Nc1ccccc1C,-10%
7,C/C=C(\C)C(=O)OCCC(C)CCC=C(C)C (centres undefined),3.99%
8,CCn1nc(C)c2c1C(=O)NCC(c1ccc(O)cc1)=N2,8.38%
9,Cc1ccnc2ccccc12,-0.47%
10,CCn1cc(C(=O)O)c(=O)c2cc(F)c(N3CCNCC3)nc21,0.811% [at 35.3 µM]
11,Brc1cc(-c2ccc(Br)c(Br)c2Br)cc(Br)c1Br,1.75% [at 35.3 µM]
12,CCC1(C)CC(=O)NC1=O (centres undefined),-2.36% [at 35.3 µM]
13,O=S(=O)(c1ccccc1)c1ccc(Cl)cc1,0.093%
14,O=C(O)c1c(O)c(-c2ccccc2)nc2ccccc12,-0.192% [at 35.3 µM]
15,CC(C)(C)C(=O)O,9.78%
16,CCOC(=O)OCC,0.538%
17,CN1Cc2cc(C(=O)N3CCC(C4CCNCC4)CC3)ccc2N[C@@H](CC(=O)O)C1=O,0.504% [at 35.3 µM]
18,OC(CCCN1CCCCC1)(c1ccccc1)c1ccccc1,-1.46% [at 35.3 µM]

row,SMILES,"activity change, negative = cytotoxicity"
1,CCN(CC)CCNC(=O)c1ccc(NC(C)=O)cc1,-1.37% [at 35.3 µM]
2,CC(C)CCCCCOC(=O)CCCCC(=O)OCCCCCC(C)C,-8.64%
3,O=C(CS)OCCOC(=O)CS,-10.5%
4,CCCCCCCCCOC(C)=O,12.8%
5,O=C(O)Cc1ccc(-c2ccccc2)cc1,-2.09% [at 35.3 µM]
6,CC(=O)Nc1ccc(N)cc1,10.5%
7,CO/N=C1\CN(c2nc3c(cc2F)c(=O)c(C(=O)O)cn3C2CC2)CC1CN (centres undefined),-5.87% [at 35.3 µM]
8,c1cnc2c(n1)CCCC2,-5.14%
9,CC(C)=CC=O,5.98%
10,CC(C)c1nnc2ccc(-c3ocnc3-c3cc(F)ccc3F)cn12,-5.05%
11,O=C(/C=C/c1ccccc1)OCCCc1ccccc1,13.7%
12,OCCSc1ccccc1,21%
13,C=CC(C)(O)CCCC(C)CCCC(C)CCCC(C)C (centres undefined),3.97%
14,COC(=O)[C@@H]1CC2=CC(=O)CC[C@]2(C)[C@@]23O[C@@H]2C[C@@]2(C)[C@@H](CC[C@@]24CCC(=O)O4)[C@H]13,1.51% [at 35.3 µM]
15,CCCCOC(=O)CCS,-1.4%
16,CCC(C)=O,16%
17,N#C[C@@H]1C[C@@H]2C[C@@H]2N1C(=O)[C@@H](N)C12CC3CC(CC(O)(C3)C1)C2,1.37% [at 35.3 µM]
